PubChem BioAssay (EPA / NIEHS)
Inconclusive results are not listed. Activity calls are given as the source filed them. The calls were made as follows, unless noted: active = hit-call score of the fitted dose curve at least 0.9, where 1 is the maximum; inactive = score below 0.9.

Experiments:
[1] = ATG_PBREM_CIS: Attagene CIS-FACTORIAL HepG2 Assay for human Phenobarbital-responsive Enhancer Module (PBREM) (AID 2282955); conditions: HepG2 PBREM cis-reporter, Attagene multiplexed transcription; actives raise or lower the signal
Method in brief: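 HepG2, transient MRTU transfection, 24 h dosing; RNA → oligo(dT) RT → PCR → 6-FAM extension → HpaI → CE. Bidirectional fit vs DMSO.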

[2] = target: Paired box protein Pax-6 (Homo sapiens) (UniProt P26367); assay: ATG_Pax6_CIS: Attagene CIS-FACTORIAL HepG2 Assay for human Paired Box 6 (PAX6) (AID 2282956); conditions: HepG2 CIS-FACTORIAL PAX6 reporter transcription, RNA readout; actives raise or lower the signal
Method in brief: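 Read-out is reporter transcript level, measured by RT-PCR with fluorescent primer extension and capillary electrophoresis after 24 h dosing of transfected HepG2 cells. Activity in either direction fitted relative to DMSO control.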

[3] = ATG_PXRE_CIS: Attagene CIS-FACTORIAL HepG2 Assay for human Pregnane X Receptor Element (PXRE) (AID 2282957); conditions: HepG2 Attagene CIS-FACTORIAL PXRE reporter, mRNA; actives raise or lower the signal
Method in brief: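 Bidirectional activity, baselined to DMSO, derived from reporter mRNA fluorescence (RT-PCR plus capillary electrophoresis) in HepG2 cells bearing cis-promoter reporter units, 24 h exposure.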

[4] = ATG_PPRE_CIS: Attagene CIS-FACTORIAL HepG2 Assay for human Peroxisome Proliferator-activated Response Element (PPRE) (AID 2282958); conditions: HepG2 PPRE cis-element reporter, Attagene transcription factor profiling; actives raise or lower the signal
Method in brief: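 Transcript-level reporter induction in transfected HepG2 cells after 24 h chemical exposure, quantified by fluorescence from RT-PCR products separated by capillary electrophoresis.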

[5] = ATG_RORE_CIS: Attagene CIS-FACTORIAL HepG2 Assay for human RAR-related Orphan Receptor Element (RORE) (AID 2282959); conditions: HepG2 Attagene cis-factorial RORE reporter, mRNA; actives raise or lower the signal
Method in brief: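 Multiplexed reporter assay measuring mRNA induction from a cis promoter element in transiently transfected HepG2 cells after 24 h treatment. Detection via RT-PCR and capillary electrophoresis fluorescence; DMSO serves as baseline.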

[6] = ATG_Sox_CIS: Attagene CIS-FACTORIAL HepG2 Assay for human SRY-box transcription factor (SOX) (AID 2282960); conditions: HepG2 Attagene cis-factorial SOX reporter, mRNA; actives raise or lower the signal
Method in brief: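 Cells were transfected with reporter constructs under cis-regulatory promoters, then exposed to chemicals for 24 h. Reporter transcripts were quantified by fluorescence after RT-PCR and capillary electrophoresis; activity was fitted in both directions against DMSO.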

[7] = target: Transcription factor Sp1 (Homo sapiens) (UniProt P08047); assay: ATG_Sp1_CIS: Attagene CIS-FACTORIAL HepG2 Assay for human Specificity Protein 1 (Sp1) (AID 2282961); conditions: HepG2 Sp1 cis-reporter transcription, actives raise or lower the signal
Method in brief: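 Measures mRNA induction of an Sp1-linked reporter in HepG2 cells 24 h post-dosing. Multiplexed reporters read by RT-PCR and capillary electrophoresis; DMSO serves as negative control and baseline.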

[8] = ATG_SREBP_CIS: Attagene CIS-FACTORIAL HepG2 Assay for human Sterol Regulatory Element Binding (SREBP) (AID 2282962); conditions: HepG2 Attagene cis-factorial SREBP reporter, mRNA; actives raise or lower the signal
Method in brief: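 Endogenous SREBP activity read as cis-element-driven reporter transcript in transiently transfected HepG2, 24 h post-dosing; quantified via RT-PCR plus capillary electrophoresis of fluorescent fragments. Gain or loss of signal fitted relative to DMSO baseline.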

[9] = target: Signal transducer and activator of transcription 3 (Homo sapiens) (UniProt P40763); assay: ATG_STAT3_CIS: Attagene CIS-FACTORIAL HepG2 Assay for human Signal Transducer and Activator of Transcription 3 (STAT3) (AID 2282963); conditions: HepG2, Attagene cis-factorial STAT3 reporter transcription; actives raise or lower the signal
Method in brief: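 Readout: fluorescent reporter mRNA fragments resolved by capillary electrophoresis. Setup: HepG2 transfected with MRTUs reporting endogenous transcription-factor activity, dosed 24 h. Gain or loss of signal fitted bidirectionally against DMSO control.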

[10] = ATG_TA_CIS: Attagene CIS-FACTORIAL HepG2 Assay for human TA Basal Promoter (AID 2282964); conditions: HepG2 Attagene CIS-factorial TA basal promoter reporter; actives raise or lower the signal
Method in brief: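 Multiplexed mRNA reporter assay, HepG2, 24 h. Reporter cDNA amplified, 6-FAM primer-extended, HpaI-cut, CE-sized; DMSO = negative control and baseline.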

[11] = ATG_TCF_b_cat_CIS: Attagene CIS-FACTORIAL HepG2 Assay for human T-Cell-Factor with beta-catenin (TCF/b-cat) (AID 2282965); conditions: HepG2 TCF/beta-catenin cis-reporter transcription, actives raise or lower the signal
Method in brief: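 Cells of the HepG2 line carry transiently transfected reporter units whose promoters respond to endogenous factors. Twenty-four hours post-dosing, reporter mRNA induction is measured by fluorescent RT-PCR and capillary electrophoresis, with DMSO as baseline.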

[12] = ATG_TAL_CIS: Attagene CIS-FACTORIAL HepG2 Assay for human TAL Basal Promoter (AID 2282966); conditions: HepG2 Attagene cis-factorial TAL promoter reporter; actives raise or lower the signal;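 also: background control endpoint measuring basal TAL promoter reporter mRNA not a specific factor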
Method in brief: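 Human hepatoma HepG2 cells, transfected with promoter-regulated reporter units, were treated 24 h. Reporter transcript levels, measured through RT-PCR and capillary electrophoresis, were fitted for gain or loss relative to DMSO.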

[13] = ATG_TGFb_CIS: Attagene CIS-FACTORIAL HepG2 Assay for human Transforming Growth Factor (TGF) (AID 2282967); conditions: HepG2 Attagene CIS TGFb reporter, mRNA transcription; actives raise or lower the signal
Method in brief: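 Transcript-level reporter readout: HepG2 transfectants, 24 h exposure, RNA to cDNA, reporter-specific PCR, fluorescent primer extension, capillary sizing against ROX standards. Gain- or loss-of-signal relative to DMSO.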

[14] = ATG_VDRE_CIS: Attagene CIS-FACTORIAL HepG2 Assay for human Vitamin D Receptor Element (VDRE) (AID 2282968); conditions: HepG2 VDRE cis-reporter transcription, actives raise or lower the signal
Method in brief: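 Transient MRTU transfection of HepG2, 24 h compound exposure. Readout: reporter transcripts via RT-PCR and capillary electrophoresis, fluorescence. Bidirectional fit vs DMSO.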

[15] = target: Nuclear receptor subfamily 1 group I member 3 (Homo sapiens) (UniProt Q14994); assay: ATG_CAR_TRANS: Attagene TRANS-FACTORIAL HepG2 Assay for human Constitutive Androstane Receptor (CAR) (AID 2282969; active = hit-call score of the fitted dose curve at least 0.9, where 1 is the maximum;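 also: activators raise reporter mRNA above DMSO so AC50 marks induction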); conditions: HepG2 Attagene TRANS-FACTORIAL CAR reporter
Method in brief: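 Transiently transfected HepG2, multiplex TRANS reporters (CAR-Gal4 chimera driving GAL4-UAS reporter). 24 h dosing. Readout: reporter transcript by RT-PCR + capillary electrophoresis, fluorescence intensity; positive direction vs DMSO.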

[16] = target: Estrogen receptor (Homo sapiens) (UniProt P03372); assay: ATG_ERa_TRANS: Attagene TRANS-FACTORIAL HepG2 Assay for human Estrogen Receptor alpha (ERa) (AID 2282970; active = hit-call score of the fitted dose curve at least 0.9, where 1 is the maximum); conditions: HepG2 Attagene TRANS ERa GAL4 reporter, mRNA
Method in brief: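 Signal derives from fluorescence of labelled reporter PCR fragments separated by capillary electrophoresis. HepG2 cells transiently carrying multiple GAL4-UAS reporter units were treated 24 hours, and induction above DMSO baseline was fitted as activity.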

[17] = target: X-box-binding protein 1 (Homo sapiens) (UniProt P17861); assay: ATG_Xbp1_CIS: Attagene CIS-FACTORIAL HepG2 Assay for human X-box Binding Protein 1 (XBP1) (AID 2282972); conditions: HepG2 XBP1 cis-element reporter, Attagene multiplex; actives raise or lower the signal
Method in brief: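 Reporter transcripts were quantified by RT-PCR with fluorescent primer extension and capillary electrophoresis after 24 h chemical exposure. Cells: transiently transfected HepG2 carrying cis-regulated reporter constructs; data fitted bidirectionally relative to DMSO.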

[18] = ATG_M_19_TRANS: Attagene TRANS-FACTORIAL HepG2 Assay for M19 Transcription Factor (Internal Marker) (AID 2282974; active = hit-call score of the fitted dose curve at least 0.9, where 1 is the maximum); conditions: HepG2 Attagene TRANS-FACTORIAL M19 internal marker reporter
Method in brief: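 After transfection of HepG2 with GAL4-UAS-driven reporter constructs, cells are dosed for 24 h. Total RNA is reverse-transcribed, reporter sequences PCR-amplified and labelled, then HpaI-digested and sized by capillary electrophoresis.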

[19] = ATG_GAL4_TRANS: Attagene TRANS-FACTORIAL HepG2 Assay for GAL4 (Internal Marker) (AID 2282976; active = hit-call score of the fitted dose curve at least 0.9, where 1 is the maximum); conditions: HepG2 Attagene TRANS GAL4 internal marker reporter
Method in brief: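 Liver HepG2 line bearing multiplexed GAL4-UAS reporter constructs; 24 h chemical treatment. Transcripts were quantified as fluorescent fragments on capillary electrophoresis after RT-PCR and HpaI cut, with activity fitted upward from DMSO.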

[20] = target: Steroid hormone receptor ERR1 (Homo sapiens) (UniProt P11474); assay: ATG_ERRa_TRANS: Attagene TRANS-FACTORIAL HepG2 Assay for human Estrogen-Related Receptor alpha (ERRa) (AID 2282971; active = hit-call score of the fitted dose curve at least 0.9, where 1 is the maximum); conditions: HepG2 Attagene TRANS reporter, ERRa transactivation
Method in brief: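 Signal gain relative to DMSO for an ERRa-Gal4 chimeric receptor, read as reporter mRNA by RT-PCR/capillary electrophoresis. Human HepG2 liver cells, transient multiplex reporter transfection, 24 h chemical exposure.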

Measured: AC50

Chain of X-box-binding protein 1 (Homo sapiens) (P17861 whole entry, looked up): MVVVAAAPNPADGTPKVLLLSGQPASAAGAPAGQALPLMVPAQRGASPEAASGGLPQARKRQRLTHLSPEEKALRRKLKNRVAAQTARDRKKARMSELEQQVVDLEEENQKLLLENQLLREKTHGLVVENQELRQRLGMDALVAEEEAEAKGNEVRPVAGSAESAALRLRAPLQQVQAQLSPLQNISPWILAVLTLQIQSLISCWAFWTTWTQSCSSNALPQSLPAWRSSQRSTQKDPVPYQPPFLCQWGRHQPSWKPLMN
Chain of Paired box protein Pax-6 (Homo sapiens) (P26367 whole entry, looked up): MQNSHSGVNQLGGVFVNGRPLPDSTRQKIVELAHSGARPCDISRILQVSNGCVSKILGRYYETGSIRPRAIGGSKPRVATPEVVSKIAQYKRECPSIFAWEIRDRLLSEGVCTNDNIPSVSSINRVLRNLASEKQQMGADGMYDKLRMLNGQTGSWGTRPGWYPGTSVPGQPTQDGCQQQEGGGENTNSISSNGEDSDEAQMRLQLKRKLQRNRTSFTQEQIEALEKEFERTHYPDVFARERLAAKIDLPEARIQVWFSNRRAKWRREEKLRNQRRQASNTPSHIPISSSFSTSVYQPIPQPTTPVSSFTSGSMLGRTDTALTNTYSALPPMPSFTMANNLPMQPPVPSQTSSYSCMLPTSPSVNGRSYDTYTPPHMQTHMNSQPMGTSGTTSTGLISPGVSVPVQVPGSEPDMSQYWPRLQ
Chain of Signal transducer and activator of transcription 3 (Homo sapiens) (P40763 whole entry, looked up, the tested form may be a part): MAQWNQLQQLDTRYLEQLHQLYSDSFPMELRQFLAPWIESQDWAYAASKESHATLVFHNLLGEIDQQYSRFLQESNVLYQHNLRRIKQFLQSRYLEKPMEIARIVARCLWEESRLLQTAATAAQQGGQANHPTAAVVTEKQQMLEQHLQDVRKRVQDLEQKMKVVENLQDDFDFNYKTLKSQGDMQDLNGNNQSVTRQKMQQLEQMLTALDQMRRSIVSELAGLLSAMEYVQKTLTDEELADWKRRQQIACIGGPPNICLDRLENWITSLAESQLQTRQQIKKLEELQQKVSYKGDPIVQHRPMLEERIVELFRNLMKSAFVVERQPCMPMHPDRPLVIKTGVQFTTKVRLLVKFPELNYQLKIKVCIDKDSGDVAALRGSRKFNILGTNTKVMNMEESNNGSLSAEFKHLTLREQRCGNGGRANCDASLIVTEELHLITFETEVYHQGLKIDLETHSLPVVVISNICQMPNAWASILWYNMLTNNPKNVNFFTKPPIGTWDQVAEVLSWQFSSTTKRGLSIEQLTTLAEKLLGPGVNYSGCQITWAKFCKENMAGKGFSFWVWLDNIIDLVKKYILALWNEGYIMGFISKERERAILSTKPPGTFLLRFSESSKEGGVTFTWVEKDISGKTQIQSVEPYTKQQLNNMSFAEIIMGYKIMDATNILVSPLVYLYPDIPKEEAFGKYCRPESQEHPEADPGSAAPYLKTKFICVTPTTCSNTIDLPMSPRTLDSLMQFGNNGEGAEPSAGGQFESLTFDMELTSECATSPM
Chain of Estrogen receptor (Homo sapiens) (P03372 whole entry, looked up, the tested form may be a part): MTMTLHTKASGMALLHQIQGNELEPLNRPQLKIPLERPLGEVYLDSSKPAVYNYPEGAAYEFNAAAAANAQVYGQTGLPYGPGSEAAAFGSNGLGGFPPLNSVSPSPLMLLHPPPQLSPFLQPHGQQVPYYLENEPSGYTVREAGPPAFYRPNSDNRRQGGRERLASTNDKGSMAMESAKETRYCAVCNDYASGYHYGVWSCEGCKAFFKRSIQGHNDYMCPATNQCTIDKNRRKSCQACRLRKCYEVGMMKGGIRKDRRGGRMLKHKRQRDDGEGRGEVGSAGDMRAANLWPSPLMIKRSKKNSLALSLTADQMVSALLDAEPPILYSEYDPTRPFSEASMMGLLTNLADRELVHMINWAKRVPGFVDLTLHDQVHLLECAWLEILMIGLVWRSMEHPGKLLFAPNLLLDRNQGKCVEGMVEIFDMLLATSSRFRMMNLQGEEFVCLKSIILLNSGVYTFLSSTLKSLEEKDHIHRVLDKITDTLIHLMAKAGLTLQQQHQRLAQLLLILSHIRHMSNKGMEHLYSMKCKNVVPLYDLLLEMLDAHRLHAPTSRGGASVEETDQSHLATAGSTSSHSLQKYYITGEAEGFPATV
Chain of Steroid hormone receptor ERR1 (Homo sapiens) (P11474 whole entry, looked up, the tested form may be a part): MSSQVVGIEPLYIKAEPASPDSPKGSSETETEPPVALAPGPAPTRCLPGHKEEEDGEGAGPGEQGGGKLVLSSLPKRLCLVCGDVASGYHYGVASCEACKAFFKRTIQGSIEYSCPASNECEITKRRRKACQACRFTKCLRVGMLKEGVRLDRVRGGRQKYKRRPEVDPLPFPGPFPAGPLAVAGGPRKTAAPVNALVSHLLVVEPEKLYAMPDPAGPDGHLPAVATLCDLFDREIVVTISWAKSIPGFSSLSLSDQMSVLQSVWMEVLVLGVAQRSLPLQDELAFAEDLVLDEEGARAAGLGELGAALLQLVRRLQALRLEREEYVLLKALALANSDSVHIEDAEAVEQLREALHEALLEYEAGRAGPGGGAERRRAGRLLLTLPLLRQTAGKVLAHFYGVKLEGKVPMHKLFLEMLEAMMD
Chain of Transcription factor Sp1 (Homo sapiens) (P08047 whole entry, looked up): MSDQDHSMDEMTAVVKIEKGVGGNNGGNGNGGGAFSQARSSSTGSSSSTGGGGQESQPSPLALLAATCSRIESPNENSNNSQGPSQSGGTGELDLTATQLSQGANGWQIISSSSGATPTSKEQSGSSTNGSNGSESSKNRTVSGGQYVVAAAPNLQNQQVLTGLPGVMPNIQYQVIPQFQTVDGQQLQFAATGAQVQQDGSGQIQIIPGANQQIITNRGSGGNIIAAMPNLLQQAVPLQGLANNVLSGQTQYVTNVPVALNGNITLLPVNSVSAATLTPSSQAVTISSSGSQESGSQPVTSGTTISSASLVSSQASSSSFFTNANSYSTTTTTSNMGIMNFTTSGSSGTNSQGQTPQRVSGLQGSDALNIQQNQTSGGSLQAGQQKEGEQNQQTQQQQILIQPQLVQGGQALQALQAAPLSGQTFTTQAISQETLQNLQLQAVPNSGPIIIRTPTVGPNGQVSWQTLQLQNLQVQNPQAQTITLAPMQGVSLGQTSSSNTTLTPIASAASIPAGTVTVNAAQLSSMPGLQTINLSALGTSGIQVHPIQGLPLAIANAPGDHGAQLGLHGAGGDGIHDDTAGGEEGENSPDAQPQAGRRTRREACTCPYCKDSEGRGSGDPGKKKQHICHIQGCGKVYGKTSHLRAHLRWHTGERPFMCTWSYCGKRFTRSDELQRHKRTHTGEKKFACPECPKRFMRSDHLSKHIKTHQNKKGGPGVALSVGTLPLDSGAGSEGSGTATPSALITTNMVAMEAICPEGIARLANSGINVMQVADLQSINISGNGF
Chain of Nuclear receptor subfamily 1 group I member 3 (Homo sapiens) (Q14994 whole entry, looked up, the tested form may be a part): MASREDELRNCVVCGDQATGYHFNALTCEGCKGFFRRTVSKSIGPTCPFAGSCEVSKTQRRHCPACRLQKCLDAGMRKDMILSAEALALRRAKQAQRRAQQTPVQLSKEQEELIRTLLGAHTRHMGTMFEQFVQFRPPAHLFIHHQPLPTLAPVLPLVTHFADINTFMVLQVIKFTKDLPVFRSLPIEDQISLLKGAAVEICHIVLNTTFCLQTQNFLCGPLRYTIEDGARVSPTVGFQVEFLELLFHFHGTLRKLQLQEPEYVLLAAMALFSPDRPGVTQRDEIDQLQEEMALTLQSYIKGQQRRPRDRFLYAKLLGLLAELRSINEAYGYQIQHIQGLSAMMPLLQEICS

O=S(=O)(O)c1ccc(N=Nc2c(O)ccc3ccccc23)cc1
active: [3] 31.6 µM
not listed: [19] | [20]
inactive: all other assays above

O=C1c2ccccc2C(=O)c2cc(S(=O)(=O)O)ccc21
not listed: [15] | [16] | [19] | [20]
inactive: all other assays above

C[Si]1(C)O[Si](C)(C)O[Si](C)(C)O[Si](C)(C)O[Si](C)(C)O1
active: [3] 27.2 µM
not listed: [16] | [20]
inactive: all other assays above

CC1=CC(C)C(C=O)CC1 (stereo unspecified)
active: [3] 27.7 µM
not listed: [8] | [18] | [19]
inactive: all other assays above

CCC(=O)C1CC(C(C)C)CC=C1C (stereo unspecified)
active: [3] 4.33 µM
not listed: [14] | [15] | [18] | [19]
inactive: all other assays above

Oc1ccc(/C=C/c2cc(O)cc(O)c2)cc1
active: [1] 100 µM | [4] 100 µM | [8] 26.9 µM | [10] 137 µM | [11] 27.3 µM | [16] 6 µM
not listed: [15] | [18] | [20]
inactive: all other assays above

CCCCOC(=O)CCC(C)=O
not listed: [8] | [19] | [20]
inactive: all other assays above

CCc1occc(=O)c1O
active: [3] 28.4 µM
not listed: [14] | [15] | [18] | [20]
inactive: all other assays above

CC(=O)OCC=C(C)C
active: [3] 52.1 µM
not listed: [20]
inactive: all other assays above

CCC(C)C(=O)OCCc1ccccc1 (stereo unspecified)
not listed: [14] | [15] | [18] | [19] | [20]
inactive: all other assays above

CC=C(C)C(C)=O
active: [3] 8.49 µM
not listed: [11] | [14] | [16] | [18] | [20]
inactive: all other assays above

COc1cc(C)ccc1O
not listed: [18] | [20]
inactive: all other assays above

Nc1ccc(C(=O)O)cc1
not listed: [14] | [15] | [20]
inactive: all other assays above

Cc1c(O)cccc1O
active: [3] 127 µM | [16] 46.1 µM
not listed: [9] | [18] | [20]
inactive: all other assays above

C=C(C)C(=O)OCCCCCCCCCCCC
active: [3] 30.9 µM | [16] 56.7 µM
not listed: [11] | [19]
inactive: all other assays above

O=C(O)CCC(=O)O
not listed: [8] | [15] | [20]
inactive: all other assays above
